# Data taken from PMC5540273 (PLoS ONE, 2017).
# Values joined by “and” are separate entries in the source; they are usually repeats but may differ in a detail not shown here. Equal values may be shown once. Read-outs that look alike come from different tables or passages of the source.
# Tests used:
# [1] = test system: T1, RSK2(Kin.Dom.1-N-terminal); settings: concentration: 1 μM, replicates: in singlicate, n = 1
# T1 construct: gene RPS6KA3
# [2] = test system: T2, RSK2(Kin.Dom.2-C-terminal); settings: concentration: 1 μM, replicates: in singlicate, n = 1
# T2 construct: gene RPS6KA3
# [3] = test system: T3, RSK3(Kin.Dom.1-N-terminal); settings: concentration: 1 μM, replicates: in singlicate, n = 1
# T3 construct: gene RPS6KA2
# [4] = test system: T4, RSK3(Kin.Dom.2-C-terminal); settings: concentration: 1 μM, replicates: in singlicate, n = 1
# T4 construct: gene RPS6KA2
# [5] = test system: T5, RSK4(Kin.Dom.1-N-terminal); settings: concentration: 1 μM, replicates: in singlicate; n = 1
# T5 construct: gene RPS6KA6
# [6] = test system: T6, RSK4(Kin.Dom.2-C-terminal); settings: concentration: 1 μM, replicates: in singlicate, n = 1
# T6 construct: gene RPS6KA6
# S6K1 = settings: concentration: 1 μM, replicates: in singlicate, n = 1
# SBK1 = settings: concentration: 1 μM, replicates: in singlicate, n = 1
# SGK2 = settings: concentration: 1 μM, replicates: in singlicate, n = 1
# SGK3 = settings: concentration: 1 μM, replicates: in singlicate, n = 1
# SGK = settings: concentration: 1 μM, replicates: in singlicate, n = 1
# SIK2 = settings: concentration: 1 μM, replicates: in singlicate, n = 1
# SIK = settings: concentration: 1 μM, replicates: in singlicate, n = 1
# SLK = settings: concentration: 1 μM, replicates: in singlicate; n = 1
# SNARK = test system: T7, SNARK; settings: concentration: 1 μM, replicates: in singlicate, n = 1
# T7 construct: gene NUAK2
# SNRK = settings: concentration: 1 μM, replicates: in singlicate, n = 1
# SRC = settings: concentration: 1 μM, replicates: in singlicate; n = 1
# SRMS = settings: concentration: 1 μM, replicates: in singlicate, n = 1
# SRPK1 = settings: concentration: 1 μM, replicates: in singlicate, n = 1
# SRPK2 = settings: concentration: 1 μM, replicates: in singlicate, n = 1
# 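Note: KINOMEscan kinase panel screen.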
compound,measurement,setting,value
COc1cc2c(cc1OC[C@@H](O)CO)ncc1c3ccc(C#N)cc3[nH]c21,%Inh,[1],80%
same,%Inh,[2],0%
same,%Inh,[3],11%
same,%Inh,[4],11%
same,%Inh,[5],88%
same,%Inh,[6],18%
same,%Inh,S6K1,40%
same,%Inh,SBK1,71%
same,%Inh,SGK2,0%
same,%Inh,SGK3,38%
same,%Inh,SGK,47%
same,%Inh,SIK2,65%
same,%Inh,SIK,21%
same,%Inh,SLK,0%
same,%Inh,SNARK,89%
same,%Inh,SNRK,58%
same,%Inh,SRC,0%
same,%Inh,SRMS,0%
same,%Inh,SRPK1,0%
same,%Inh,SRPK2,0%
Nc1nccc(-c2c(-c3ccc(F)cc3)ncn2C2CCN(CC(F)(F)F)CC2)n1 [SB-236560],%Inh,[1],14%
same,%Inh,[2],35%
same,%Inh,[3],13%
same,%Inh,[4],35%
same,%Inh,[5],0%
same,%Inh,[6],56%
same,%Inh,S6K1,0%
same,%Inh,SBK1,0%
same,%Inh,SGK2,0%
same,%Inh,SGK3,3%
same,%Inh,SGK,25%
same,%Inh,SIK2,0%
same,%Inh,SIK,0%
same,%Inh,SLK,0%
same,%Inh,SNARK,0%
same,%Inh,SNRK,16%
same,%Inh,SRC,0%
same,%Inh,SRMS,0%
same,%Inh,SRPK1,19%
same,%Inh,SRPK2,41%
CCn1cnc2c(N)ncnc21 [GW345098],%Inh,[1],0%
same,%Inh,[2],14%
same,%Inh,[3],0%
same,%Inh,[4],24%
same,%Inh,[5],0%
same,%Inh,[6],26%
same,%Inh,S6K1,17%
same,%Inh,SBK1,0%
same,%Inh,SGK2,22%
same,%Inh,SGK3,0%
same,%Inh,SGK,25%
same,%Inh,SIK2,2%
same,%Inh,SIK,19%
same,%Inh,SLK,18%
same,%Inh,SNARK,0%
same,%Inh,SNRK,0%
same,%Inh,SRC,20%
same,%Inh,SRMS,12%
same,%Inh,SRPK1,24%
same,%Inh,SRPK2,19%
COc1cc2c(cc1OCCN1CCN(C)CC1)ncc1c3ccc(C#N)cc3[nH]c21,%Inh,[1],61%
same,%Inh,[2],42%
same,%Inh,[3],33%
same,%Inh,[4],47%
same,%Inh,[5],67%
same,%Inh,[6],44%
same,%Inh,S6K1,53%
same,%Inh,SBK1,72%
same,%Inh,SGK2,43%
same,%Inh,SGK3,19%
same,%Inh,SGK,78%
same,%Inh,SIK2,88%
same,%Inh,SIK,17%
same,%Inh,SLK,34%
same,%Inh,SNARK,97.1%
same,%Inh,SNRK,27%
same,%Inh,SRC,0%
same,%Inh,SRMS,0%
same,%Inh,SRPK1,7%
same,%Inh,SRPK2,0%
Cc1ccc(NC(=O)c2ccnc(N3CCN(C)CC3)c2)cc1-c1ccc(C(=O)NCC2CC2)cc1 [GW775604],%Inh,[1],0%
same,%Inh,[2],0%
same,%Inh,[3],0%
same,%Inh,[4],15%
same,%Inh,[5],0%
same,%Inh,[6],7%
same,%Inh,S6K1,9%
same,%Inh,SBK1,0%
same,%Inh,SGK2,0%
same,%Inh,SGK3,0%
same,%Inh,SGK,0%
same,%Inh,SIK2,21%
same,%Inh,SIK,0%
same,%Inh,SLK,0%
same,%Inh,SNARK,0%
same,%Inh,SNRK,0%
same,%Inh,SRC,0%
same,%Inh,SRMS,3%
same,%Inh,SRPK1,0%
same,%Inh,SRPK2,0%
CCc1nc(-c2cccc(C)c2)c(-c2ccnc(NCc3ccccc3)c2)s1,%Inh,[1],0%
same,%Inh,[2],0%
same,%Inh,[3],0%
same,%Inh,[4],2%
same,%Inh,[5],0%
same,%Inh,[6],53%
same,%Inh,S6K1,4%
same,%Inh,SBK1,0%
same,%Inh,SGK2,4%
same,%Inh,SGK3,0%
same,%Inh,SGK,2%
same,%Inh,SIK2,10%
same,%Inh,SIK,5%
same,%Inh,SLK,7%
same,%Inh,SNARK,0%
same,%Inh,SNRK,0%
same,%Inh,SRC,7%
same,%Inh,SRMS,1%
same,%Inh,SRPK1,1%
same,%Inh,SRPK2,0%
c1ccc(-c2n[nH]cc2-c2ccnc3ccccc23)nc1 [GW271431],%Inh,[1],0%
same,%Inh,[2],0%
same,%Inh,[3],0%
same,%Inh,[4],0%
same,%Inh,[5],0%
same,%Inh,[6],48%
same,%Inh,S6K1,1%
same,%Inh,SBK1,9%
same,%Inh,SGK2,6%
same,%Inh,SGK3,10%
same,%Inh,SGK,0%
same,%Inh,SIK2,9%
same,%Inh,SIK,8%
same,%Inh,SLK,16%
same,%Inh,SNARK,0%
same,%Inh,SNRK,0%
same,%Inh,SRC,7%
same,%Inh,SRMS,0%
same,%Inh,SRPK1,25%
same,%Inh,SRPK2,0%
CC(C)(CN)c1nc(-c2ccc(Cl)c(O)c2)c(-c2ccncc2)[nH]1.O=C(O)C(F)(F)F [SB-477794],%Inh,[1]; 1 µM,0% and 11%
same,%Inh,[2]; 1 µM,36% and 27%
same,%Inh,[3]; 1 µM,6% and 2%
same,%Inh,[4]; 1 µM,0% and 2%
same,%Inh,[5],0%
same,%Inh,[6]; 1 µM,90.6% and 89%
same,%Inh,S6K1; 1 µM,43% and 37%
same,%Inh,SBK1; 1 µM,5% and 6%
same,%Inh,SGK2; 1 µM,2% and 0%
same,%Inh,SGK3; 1 µM,0% and 7%
same,%Inh,SGK; 1 µM,23% and 3%
same,%Inh,SIK2; 1 µM,78% and 71%
same,%Inh,SIK; 1 µM,21% and 33%
same,%Inh,SLK,99.3%
same,%Inh,SNARK; 1 µM,0% and 7%
same,%Inh,SNRK; 1 µM,11% and 0%
same,%Inh,SRC,99.9%
same,%Inh,SRMS; 1 µM,0% and 15%
same,%Inh,SRPK1; 1 µM,17% and 42%
same,%Inh,SRPK2; 1 µM,26% and 74%
CN(C(=O)c1ccc(-c2cc(-c3c[nH]nc3-c3ccccn3)ccn2)cc1)C1CCOCC1 [GW810083],%Inh,[1],6%
same,%Inh,[2],20%
same,%Inh,[3],0%
same,%Inh,[4],16%
same,%Inh,[5],0%
same,%Inh,[6],53%
same,%Inh,S6K1,0%
same,%Inh,SBK1,0%
same,%Inh,SGK2,8%
same,%Inh,SGK3,0%
same,%Inh,SGK,18%
same,%Inh,SIK2,0%
same,%Inh,SIK,0%
same,%Inh,SLK,0%
same,%Inh,SNARK,0%
same,%Inh,SNRK,0%
same,%Inh,SRC,0%
same,%Inh,SRMS,0%
same,%Inh,SRPK1,0%
same,%Inh,SRPK2,14%
Cc1c(Cn2c(C)nn3c(=O)cc(N4CCOC(C)C4)nc23)cccc1C(F)(F)F (centres unmarked) [GSK2344444],%Inh,[1],10%
same,%Inh,[2],0%
same,%Inh,[3],3%
same,%Inh,[4],0%
same,%Inh,[5],1%
same,%Inh,[6],17%
same,%Inh,S6K1,9%
same,%Inh,SBK1,33%
same,%Inh,SGK2,0%
same,%Inh,SGK3,0%
same,%Inh,SGK,9%
same,%Inh,SIK2,0%
same,%Inh,SIK,0%
same,%Inh,SLK,7%
same,%Inh,SNARK,0%
same,%Inh,SNRK,0%
same,%Inh,SRC,0%
same,%Inh,SRMS,0%
same,%Inh,SRPK1,32%
same,%Inh,SRPK2,0%
